GLS inh: blocks human kidney-isoform glutaminase activity | GLS enzymatic activity, qHTS titration | Potency, µM (top dose mostly 45.5 µM), for inactives: at the top dose activity change, negative = inhibition, most hits filed as inhibitors | 0.21% of 410,000 active; also: % is scaled to controls: 0 for no effect and ±100 for the full control effect
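Glutamate formation by hKGA was monitored fluorometrically using coupled glutamate oxidase, HRP and Amplex Red. Substrate was added as 1 mM L-glutamine solution; incubation was 30 min at RT after an initial read.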
BAZ2B block: inhibitors of human BAZ2B bromodomain; Q9UIF8; AlphaScreen BAZ2B-H3K14Ac peptide displacement; Potency, µM (titrated, usually from 114 µM), for inactives: at the top dose activity change, negative = inhibition, most hits filed as inhibitors; 4.4% of 360,000 active; also: % is scaled to controls: 0 for no effect and ±100 for the full control effect; nearly all actives have a fitted effect of over 60% in size
Target sequence (Q9UIF8 whole entry, looked up): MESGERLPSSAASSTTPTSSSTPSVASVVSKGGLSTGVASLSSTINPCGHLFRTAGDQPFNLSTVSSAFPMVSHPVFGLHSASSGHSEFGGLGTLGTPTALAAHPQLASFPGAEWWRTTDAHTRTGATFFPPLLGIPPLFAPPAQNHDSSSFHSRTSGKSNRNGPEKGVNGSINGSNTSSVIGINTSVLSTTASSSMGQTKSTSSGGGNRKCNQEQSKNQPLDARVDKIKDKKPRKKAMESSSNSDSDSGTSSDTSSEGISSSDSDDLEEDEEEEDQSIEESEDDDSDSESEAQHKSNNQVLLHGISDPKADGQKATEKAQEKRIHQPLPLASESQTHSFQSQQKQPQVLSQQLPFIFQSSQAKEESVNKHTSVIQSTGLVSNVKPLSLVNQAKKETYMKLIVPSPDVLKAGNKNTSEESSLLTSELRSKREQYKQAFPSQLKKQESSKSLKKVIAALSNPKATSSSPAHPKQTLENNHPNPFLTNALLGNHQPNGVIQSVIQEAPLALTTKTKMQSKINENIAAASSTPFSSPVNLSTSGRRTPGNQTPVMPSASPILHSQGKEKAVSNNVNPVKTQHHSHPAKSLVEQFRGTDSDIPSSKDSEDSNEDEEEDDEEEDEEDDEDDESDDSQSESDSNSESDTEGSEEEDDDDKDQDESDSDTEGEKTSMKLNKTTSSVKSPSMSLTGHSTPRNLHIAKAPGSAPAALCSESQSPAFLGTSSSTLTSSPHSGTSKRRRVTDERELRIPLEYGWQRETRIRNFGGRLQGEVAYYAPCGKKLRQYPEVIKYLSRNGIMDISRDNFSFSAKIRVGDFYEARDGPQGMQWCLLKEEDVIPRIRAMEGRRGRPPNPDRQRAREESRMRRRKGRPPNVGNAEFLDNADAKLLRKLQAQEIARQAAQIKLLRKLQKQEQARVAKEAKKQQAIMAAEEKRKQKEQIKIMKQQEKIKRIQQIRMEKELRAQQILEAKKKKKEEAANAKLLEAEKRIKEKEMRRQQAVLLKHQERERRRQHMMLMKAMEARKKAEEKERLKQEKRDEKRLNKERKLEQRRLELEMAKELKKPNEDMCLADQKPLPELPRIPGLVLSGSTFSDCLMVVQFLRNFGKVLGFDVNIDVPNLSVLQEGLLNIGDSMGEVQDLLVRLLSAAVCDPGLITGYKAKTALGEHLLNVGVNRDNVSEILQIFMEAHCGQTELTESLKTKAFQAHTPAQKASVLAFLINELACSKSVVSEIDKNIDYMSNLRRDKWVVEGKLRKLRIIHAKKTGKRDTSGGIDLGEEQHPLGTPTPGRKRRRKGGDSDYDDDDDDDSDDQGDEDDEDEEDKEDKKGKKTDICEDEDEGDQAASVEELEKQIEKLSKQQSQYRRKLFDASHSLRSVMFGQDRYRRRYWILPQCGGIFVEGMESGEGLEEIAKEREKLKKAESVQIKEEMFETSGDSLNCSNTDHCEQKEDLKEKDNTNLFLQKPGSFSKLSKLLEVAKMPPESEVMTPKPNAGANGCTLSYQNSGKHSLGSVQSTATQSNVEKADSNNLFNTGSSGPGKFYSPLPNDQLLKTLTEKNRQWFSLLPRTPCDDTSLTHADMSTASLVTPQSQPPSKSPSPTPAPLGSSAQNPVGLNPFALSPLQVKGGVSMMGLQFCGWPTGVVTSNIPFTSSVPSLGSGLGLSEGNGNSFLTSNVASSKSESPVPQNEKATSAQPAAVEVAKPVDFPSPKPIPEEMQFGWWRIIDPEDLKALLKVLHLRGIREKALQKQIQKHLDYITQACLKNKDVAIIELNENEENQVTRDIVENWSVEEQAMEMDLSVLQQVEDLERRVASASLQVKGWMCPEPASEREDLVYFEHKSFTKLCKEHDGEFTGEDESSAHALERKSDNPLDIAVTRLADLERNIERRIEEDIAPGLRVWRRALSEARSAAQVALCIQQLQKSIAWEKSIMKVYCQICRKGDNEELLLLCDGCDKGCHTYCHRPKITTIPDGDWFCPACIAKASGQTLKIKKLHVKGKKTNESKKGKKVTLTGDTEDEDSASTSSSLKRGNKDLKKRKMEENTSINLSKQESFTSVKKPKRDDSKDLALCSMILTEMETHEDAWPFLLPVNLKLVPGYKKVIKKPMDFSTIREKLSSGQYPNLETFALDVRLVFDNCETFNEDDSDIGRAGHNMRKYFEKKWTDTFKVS
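AlphaScreen displacement: compounds (up to 110uM) incubated 30 min at room temperature with a preformed 50 nM BAZ2B/50 nM biotinylated H3K14Ac peptide complex in PBS pH 7.4 with Tween-20. Donor and acceptor beads at 10 ug/mL final added, 20 min light-protected before reading.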
JMJD2A Tudor inh: JMJD2A Tudor domain (human) inhibition. AlphaScreen JMJD2A-Tudor / H3K4me3 peptide binding. Potency, µM (top dose mostly 114 µM), inactives show at the top dose activity change, negative = inhibition, actives largely listed as inhibitors. 4.4% of 390,000 active; also: % is scaled to controls: 0 for no effect and ±100 for the full control effect; nearly all actives have a fitted effect of over 50% in size
HP1b binding inh: blocks HP1-beta chromodomain binding to methylated histone tails; P83916; AlphaScreen HP1-beta / biotin-H3K9me3 peptide binding; Potency, µM (highest dose often 114 µM), for the others: top-dose activity change, negative = inhibition, usual class: inhibitors; 0.56% of 390,000 active; AID 540317; also: nearly all actives have a fitted effect of over 70% in size
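HP1-beta protein (50 nM final) preincubated 30 min at room temperature with biotinylated H3(1-18)K9me3 peptide (50 nM) in PBS pH 7.4, 0.01% Tween-20, then compound added for 30 min. AlphaScreen streptavidin donor/nickel chelate acceptor beads (10 ug/mL final), 30 min dark, luminescence read.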
G9a inh: G9a (human) methyltransferase inhibition; Q96KQ7; G9a H3K9 monomethylation, AlphaScreen, 2 h; Potency, µM (series often up to 102 µM), without a hit: at the highest dose activity, negative = inhibition, hits mostly inhibitors; 8.8% of 350,000 active; AID 504332; also: % is scaled to controls: 0 for no effect and ±100 for the full control effect; nearly all actives have a fitted effect of over 75% in size
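Chemiluminescent proximity detection of H3K9 monomethylation, read after 10 min bead incubation in the dark. Reaction: 20 nM G9a, 500 nM biotin-H3K9 peptide, 20 uM SAM cofactor, 2 h, room temperature, following 15 min enzyme-compound preincubation.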
* marks the source's active call; other numbers are inactive results; ? = inconclusive; nt = no result shown; [ ] = dose if it differs, or a comment. Rows were chosen to be rich in hits. Some 10% of all compounds tested hit in one or more screens of this group. Calls follow the shape of the dose curve; as a rule, active = well fitted curve in the direction sought with a large enough effect; inconclusive = small, poorly fitted or top-dose-only effect, or another doubt; inactive = no such curve, though single readings can be large; an effect the other way counts as inactive or inconclusive. Potency is read from the fitted curve at half-maximal effect.

SMILES	GLS inh	BAZ2B block	JMJD2A Tudor inh	HP1b binding inh	G9a inh
CC(OC(=O)CCN=C1NS(=O)(=O)c2ccccc21)C(=O)N(C)c1ccccc1 (stereo not given)	-0.7%	-4.7%	-11.7%	10.6%	-0.5%
O=S(=O)(c1ccc(F)cc1)N1CCN(c2nc(-c3cccs3)nc3cc(Cl)ccc23)CC1	nt	nt	-2.1%	35.0%	nt
C#CCN(Cc1ccccc1)S(=O)(=O)C=C	-2.2%	10.8%	1.4%	54.2%	-10.0%[2.33 µM]
CC(=O)Nc1ccc(NC(=O)C(C)OC(=O)c2cccc(S(=O)(=O)N3CCCCCC3)c2)cc1 (stereo not given)	-4.4%	-35.8%	-2.1%	16.9%	-9.8%
Cc1ccccc1NC(=O)CSc1nc2ccccc2c2nc(CCn3c(C)nc4ccccc43)nn12	-6.4%	-24.3%	-26.3%	-4.4%	-7.2%[59 µM]
Cc1cccc(Nc2nnc(SCC(=O)Nc3cccc(S(=O)(=O)N4CCCCC4)c3)s2)c1	11.1%	-36.6%	?	-8.4%	3.55µM*
CCOc1cccc(-c2nnc3sc(-c4ccco4)nn23)c1	-0.8%	4.4%	-32.4%	-11.1%	7.94µM*
O=C(CNCc1ccco1)Nc1ccccc1-n1cccc1	-3.5%	?	?	-9.4%	12.6µM*
COc1ccc2ccccc2c1CNC(C)c1ccccc1 (stereo not given)	4.0%	?	79.4µM*	-5.4%	19.8%[0.501 µM]
COc1c(C)cc(S(=O)(=O)NCCc2c(C)[nH]c3ccccc23)c(C)c1C	3.5%	39.8µM*	?	-19.5%	?
CC(C)c1nnc(NC(=O)CCC(=O)NCc2ccc3c(c2)OCO3)s1	-5.0%	-4.3%	-18.8%	22.3%	11.3%[12.7 µM]
CC(/C=C/c1ccco1)=N\NC(=O)c1cc(Cl)ccc1O	-3.6%	-34.1%	-34.3%	7.2%	39.8µM*
COc1ccccc1C(NC(C)=O)c1cc(Cl)c2cccnc2c1O (stereo not given)	-10.3%	-12.9%	?	35.6%	18.0%
CN(CC(=O)Nc1ccc(N2CCOCC2)cc1)C(=O)CCNC(=O)c1ccc(Br)cc1	-7.5%	-13.1%	-13.1%	3.4%	44.7µM*
Clc1ccc(Cl)c(-c2nc(-c3ccncc3)no2)c1	-10.3%	-2.1%	-6.8%	25.7%	26.8%
O=[N+]([O-])c1cccc(C=NNc2ccccc2)c1	?	nt	39.8µM*	?	nt
Oc1ccccc1C=NCCN1CCN(CCN=Cc2ccccc2O)C1c1ccccc1O (stereo not given)	22.8%	nt	22.4µM*	13.2%[57 µM]	nt
CCc1ccccc1N1CC(c2nc3ccccc3n2CCC2CCCCC2)CC1=O (stereo not given)	2.6%	-32.8%	-34.9%	12.4%	-41.9%[59 µM]
Cc1[nH]c2ccccc2c1C(Nc1nccs1)c1ccncc1 (stereo not given)	1.8%	?	-17.8%	34.1%	-17.0%[59 µM]
COc1ccc(CNC(=O)c2ccc(CS(=O)(=O)c3ccccc3OC)o2)cc1	5.8%	2.0%	-3.8%	29.9%	6.3%[59 µM]
Cc1ccc(C(=O)c2oc3ccccc3c2NC(=O)Cc2ccccc2)cc1	-7.7%	11.1%	19.6%	48.8%	43.3%[59 µM]
CCOC(=O)c1c(C)n(C)c2cc(Br)c(O)c(O)c12	-26.1%	-3.2%	10µM*	?	0.355µM*
CO/N=C(/C(=O)NC1C(=O)N2C(C(=O)O)=C(CSc3nc(=O)c(O)nn3C)CSC12)c1csc(N)n1 (stereo not given)	28.2µM*	nt	nt	nt	1.4%[2.33 µM]
Cc1ccc(NC(=O)CCc2nnc3n(CC(C)C)c(=O)c4ccccc4n23)cc1C	-2.0%	1.0%	-14.2%	7.3%	-0.8%[59 µM]
CNC(=O)NC(=S)NC(=O)c1ccc(OC)cc1	33.4%	-34.7%	15.8µM*	13.9%	16.2%[12.7 µM]
SMILES	GLS inh	BAZ2B block	JMJD2A Tudor inh	HP1b binding inh	G9a inh
Cc1c(NC(=O)C(=O)/C=C(\O)c2ccc(Br)cc2)c(=O)n(-c2ccccc2)n1C	20.5%	?	25.1µM*	-17.5%	?
CC(NCc1ccccc1O)c1ccccc1 (stereo not given)	-3.9%	-0.4%	12.7%	39.7%	20.3%
O=C1CC(N2CCN(c3ccc(F)cc3)CC2)C(=O)N1c1ccc(F)cc1 (stereo not given)	14.3%	-4.8%	-2.6%	37.7%	nt
Oc1ccc(N2CCN(C(=S)NCCc3ccccc3)CC2)cc1	11.7%	?	?	?	7.08µM*
C=CCn1c(-c2ccccc2OC)n[nH]c1=S	7.2%	-9.5%	6.31µM*	41.4%	2µM*
Cc1ccc(C(=O)COC(=O)CN2C(=O)C3C4CCC(C4)C3C2=O)cc1[N+](=O)[O-] (stereo not given)	0.8%	1.8%	-24.1%	1.0%	44.7µM*
